The whole screen tested about 94,000 compounds, of which about 2,100 (2.2%) were called active. No stated cut-off is given here; in the data, active means activity change below about -80%; inconclusive means no clear call, values can overlap the other calls; inactive means above that. Only a selection was taken, and actives are over-represented in it overall.
experiment: P. falciparum Dd2 growth inhibitors, primary screen, SYBR Green fluorescence, single dose replicates (AID 1159554); details: 72 h, at 10 µM, hits give low values

Row | Compound | activity change
1 | CC(C)NC(=O)Nc1cccc2c1O[C@H](CN(C)CC1CCCCC1)[C@H](C)CN([C@H](C)CO)C2=O | -26.3% (inactive)
2 | COC(=O)C[C@H]1CC[C@H](NC(=O)Nc2ccc(C(F)(F)F)cc2)[C@H](CO)O1 | 21.3% (inactive)
3 | C[C@H](CO)N1C[C@H](C)[C@H](CN(C)Cc2ccccc2)Oc2ccc(NC(=O)CCCCCC(=O)Nc3ccccc3N)cc2C1=O | -61% (inactive)
4 | C/C=C/c1cnc2c(c1)C(=O)N([C@H](C)CO)C[C@@H](C)[C@H](CN(C)Cc1cccc(C(=O)O)c1)O2 | 27.8% (inactive)
5 | COc1ccc(S(=O)(=O)N(C)C[C@@H]2OCc3ccccc3-c3ccccc3C(=O)N([C@@H](C)CO)C[C@@H]2C)cc1 | -71.4% (inactive)
6 | C[C@H](O)C#Cc1ccc2c(c1)O[C@H](CN(C)C(=O)C1CC1)[C@@H](C)CN([C@H](C)CO)S2(=O)=O | 46.3% (inactive)
7 | COCC(=O)N1C[C@@H](C)[C@H](OC)CN(C)C(=O)c2ccc(NC(=O)c3ccc(F)cc3)cc2OC[C@H]1C | 12.6% (inactive)
8 | Cc1noc(C)c1S(=O)(=O)Nc1ccc2c(c1)C(=O)N([C@@H](C)CO)C[C@@H](C)[C@@H](CN(C)S(=O)(=O)c1ccccc1)OCCCC[C@H](C)O2 | -22.9% (inactive)
9 | C[C@@H]1CCCCO[C@H](CN(C)C(=O)NC2CCCCC2)[C@H](C)CN([C@H](C)CO)C(=O)c2cc(NC(=O)Nc3ccc(F)cc3)ccc2O1 | -85.2% (active)
10 | Cc1ccc(S(=O)(=O)Nc2ccc3c(c2)CC(=O)N([C@@H](C)CO)C[C@H](C)[C@H](CN(C)Cc2ccc(C(=O)Nc4ccccc4N)cc2)O3)cc1 | -86.6% (active)
11 | C[C@@H]1CN([C@@H](C)CO)S(=O)(=O)c2ccc(/C=C/c3ccccc3)cc2O[C@H]1CN(C)Cc1ccccc1 | -58.4% (inactive)
12 | C[C@@H]1CCCCO[C@H](CN(C)Cc2ccc(Cl)c(Cl)c2)[C@@H](C)CN([C@@H](C)CO)C(=O)c2cc(NC(=O)Nc3ccccc3)ccc2O1 | -83% (active)
13 | Cc1ccc(S(=O)(=O)Nc2ccc3c(c2)C(=O)N([C@H](C)CO)C[C@H](C)[C@@H](CN(C)Cc2ccccc2)OCCCC[C@H](C)O3)cc1 | 30% (inactive)
14 | CC(=O)N(C)C[C@H]1Oc2cc(C#Cc3ccccc3F)ccc2S(=O)(=O)N([C@@H](C)CO)C[C@H]1C | -22.1% (inactive)
15 | C/C=C/c1ccc([C@@H]2[C@H](CO)N(S(=O)(=O)Cc3ccccc3)C23CN(C(=O)C2CCOCC2)C3)cc1 | -52% (inactive)
16 | Cc1ccc(S(=O)(=O)Nc2ccc3c(c2)C(=O)N([C@@H](C)CO)C[C@@H](C)[C@H](CN(C)C(=O)Nc2cccc4ccccc24)OCCCC[C@H](C)O3)cc1 | -81.5% (active)
17 | COc1ccc2c3c(n(C)c2c1)[C@H](CO)N(Cc1ccccc1Cl)CC31CN(C(=O)CN(C)C)C1 | -83.6% (active)
18 | C[C@@H]1CCCCO[C@H](CN(C)Cc2ccccc2)[C@@H](C)CN([C@@H](C)CO)C(=O)c2cc(NC(=O)Nc3ccc(F)cc3)ccc2O1 | -73.3% (inactive)
19 | COc1ccc2c3c(n(C)c2c1)[C@H](CO)NCC31CN(Cc2cc(F)ccc2F)C1 | 23% (inactive)
20 | C[C@@H]1CN([C@@H](C)CO)C(=O)c2cccc(NC(=O)c3ccc(-c4nccs4)cc3)c2O[C@@H]1CN(C)Cc1ccncc1 | -15.6% (inactive)

Row | Compound | activity change
21 | COc1ccc(NC(=O)Nc2ccc3c(c2)C(=O)N([C@@H](C)CO)C[C@H](C)[C@H](CN(C)CC2CCCCC2)O3)cc1 | 13.9% (inactive)
22 | C[C@H](O)C#Cc1cnc2c(c1)C(=O)N([C@@H](C)CO)C[C@H](C)[C@@H](CN(C)C(=O)c1ccccc1)O2 | 20.4% (inactive)
23 | C[C@@H]1CN([C@@H](C)CO)S(=O)(=O)c2ccc(-c3cccc(C#N)c3)cc2O[C@@H]1CN(C)Cc1cccc(F)c1 | -39.8% (inactive)
24 | COc1ccc2c3c([nH]c2c1)[C@H](CO)N(Cc1ccc(F)cc1)CC31CCN(Cc2ccccn2)CC1 | -89.5% (active)
25 | CC(C)NC(=O)N(C)C[C@H]1OCCCC[C@@H](C)Oc2ccc(NC(=O)C3CCCCC3)cc2C(=O)N([C@H](C)CO)C[C@H]1C | -37.9% (inactive)
26 | COc1ccc2c3c([nH]c2c1)[C@@H](CO)N(C(=O)CN1CCOCC1)CC31CCN(C)CC1 | 27% (inactive)
27 | CCCNC(=O)N1CC2(CCN(C(=O)C3CC3)CC2)c2c([nH]c3cc(OC)ccc23)[C@H]1CO | -26.2% (inactive)
28 | CNC[C@@H]1Oc2cc(C#Cc3ccc(F)cc3)ccc2S(=O)(=O)N([C@@H](C)CO)C[C@H]1C | -62.7% (inactive)
29 | C[C@H](CO)N1C[C@H](C)[C@H](CN(C)C(=O)C2CCCCC2)Oc2ncc(C#Cc3cccc(F)c3)cc2C1=O | -86.4% (active)
30 | COCCNC(=O)[C@H]1[C@H](CO)[C@H]2Cn3c(ccc(-c4ccccc4F)c3=O)[C@H]2N1C(=O)C1CCC1 | -8.98% (inactive)
31 | Cc1ccccc1S(=O)(=O)NCC[C@@H]1CC[C@H](NC(=O)C2CCCCC2)[C@@H](CO)O1 | 7.15% (inactive)
32 | CCCNC(=O)[C@@H]1[C@@H](CO)[C@@H]2Cn3c(ccc(-c4ccccc4F)c3=O)[C@H]1N2CC1CC1 | 4.78% (inactive)
33 | COc1ccc2c3c([nH]c2c1)[C@@H](CO)N(Cc1cc(F)ccc1F)CC31CN(C(=O)C2CCC2)C1 | -89.2% (active)
34 | COc1ccc(NC(=O)Nc2ccc3c(c2)C(=O)N([C@@H](C)CO)C[C@H](C)[C@@H](CN(C)C(=O)Nc2cccc4ccccc24)OCCCC[C@@H](C)O3)cc1 | -66% (inactive)
35 | CNC[C@H]1Oc2cc(C#Cc3ccccn3)ccc2S(=O)(=O)N([C@H](C)CO)C[C@@H]1C | -6.84% (inactive)
36 | O=C(C[C@@H]1CC[C@@H]2[C@H](COC[C@@H](O)CN2Cc2cc(F)cc(F)c2)O1)NCc1cccc(F)c1 | -16.3% (inactive)
37 | COc1ccc2c3c(n(C)c2c1)[C@H](CO)N(C(=O)Nc1c(C)noc1C)CC31CN(CC2CC2)C1 | -7.59% (inactive)
38 | CCCNC(=O)N(C)C[C@H]1Oc2ncc(-c3ccc(F)cc3)cc2C(=O)N([C@H](C)CO)C[C@H]1C | 0.175% (inactive)
39 | CC(C)C(=O)Nc1ccc2c(c1)C(=O)N(C)[C@H]1CC[C@H](CC(=O)NCc3ccc(F)cc3)O[C@H]1CO2 | -8.71% (inactive)
40 | O=C(C[C@H]1CC[C@H]2NC[C@@H](O)COC[C@@H]2O1)NCCN1CCCC1 | 9.89% (inactive)

Row | Compound | activity change
41 | C[C@@H]1CN([C@@H](C)CO)C(=O)Cc2cc(NC(=O)CCCN(C)C)ccc2O[C@@H]1CN(C)Cc1ccc(-c2ccccc2)cc1 | -71.2% (inactive)
42 | CCS(=O)(=O)N1[C@H](CO)[C@@H](c2ccccc2)C12CN(C(=O)C1CCC1)C2 | 35.7% (inactive)
43 | C[C@@H]1CN([C@@H](C)CO)C(=O)c2cccc(NC(=O)c3cnccn3)c2O[C@H]1CN(C)Cc1ccc(-c2ccccc2)cc1 | -64.1% (inactive)
44 | CCC(=O)N(C)C[C@H]1Oc2cc(/C=C/c3ccccc3)ccc2S(=O)(=O)N([C@H](C)CO)C[C@@H]1C | -32.1% (inactive)
45 | COc1ccc2c3c(n(C)c2c1)[C@@H](CO)N(C(=O)NC1CCCC1)CC31CCN(C(C)=O)CC1 | -2.48% (inactive)
46 | Cc1noc(C)c1S(=O)(=O)Nc1ccc2c(c1)C(=O)N([C@@H](C)CO)C[C@@H](C)[C@H](CN(C)C(=O)Nc1cccc3ccccc13)O2 | 16.8% (inactive)
47 | C[C@@H]1CN([C@H](C)CO)S(=O)(=O)c2ccc(C3=CCCC3)cc2O[C@H]1CN(C)C(=O)Nc1ccc2c(c1)OCO2 | -57.4% (inactive)
48 | C[C@@H]1CN([C@@H](C)CO)C(=O)c2cccc(NC(=O)c3ccc(-c4nccs4)cc3)c2O[C@H]1CN(C)Cc1ccc(Cl)c(Cl)c1 | -90.3% (active)
49 | C[C@@H]1CN([C@H](C)CO)C(=O)c2c(c3ccccc3n2C)-c2ccccc2CO[C@H]1CN(C)S(=O)(=O)c1ccccc1F | -58.8% (inactive)
50 | COCC(=O)Nc1ccc2c(c1)C(=O)N(C)C[C@@H](OC)[C@@H](C)CN(C(=O)Cc1ccccn1)[C@@H](C)CO2 | -33.6% (inactive)
51 | C/C=C/c1cnc2c(c1)C(=O)N([C@@H](C)CO)C[C@H](C)[C@H](CN(C)C(=O)CN1CCOCC1)O2 | -2.24% (inactive)
52 | CCCNC(=O)N(C)C[C@H]1Oc2cc(-c3ccncc3)ccc2S(=O)(=O)N([C@H](C)CO)C[C@H]1C | 70.9% (inactive)
53 | O=C(Nc1cc(F)ccc1F)N1CC(=O)N2[C@H](CO)[C@@H](c3ccc(-c4cccnc4)cc3)[C@@H]2C1 | -15.2% (inactive)
54 | C[C@H](CO)N1C[C@H](C)[C@H](CN(C)Cc2ccc(Oc3ccccc3)cc2)Oc2c(NC(=O)CCCCCC(=O)Nc3ccccc3N)cccc2C1=O | -92.5% (active)
55 | COc1ccc2c3c([nH]c2c1)[C@@H](CO)N(Cc1ccccc1F)CC31CN(C(=O)C2CC2)C1 | -48% (inactive)
56 | C[C@H]1CN([C@@H](C)CO)C(=O)Cc2cc(NC(=O)Nc3cccc4ccccc34)ccc2O[C@H]1CN(C)CC1CC1 | -71.1% (inactive)
57 | CC(=O)N(C)C[C@@H]1Oc2cc(-c3cncnc3)ccc2S(=O)(=O)N([C@@H](C)CO)C[C@H]1C | 21.6% (inactive)
58 | C[C@H](CO)N1C[C@H](C)[C@@H](CN(C)CC2CC2)Oc2ccc(NC(=O)Nc3ccccc3)cc2CC1=O | -83.5% (active)
59 | COc1ccc2c3c([nH]c2c1)[C@@H](CO)N(C(C)=O)CC31CCN(Cc2ccccc2Cl)CC1 | -38.2% (inactive)

Reference: PubChem BioAssay AID1159554 (Broad Institute, 2015)
